# A number with no mark means an inactive call.
# Tested on: Vero E6 infected with SARS-CoV-2
# Test: inhibition of SARS-CoV-2 cytopathic effect; higher = more antiviral protection, active = above 15
# Settings: 48 h
SMILES,inhibition of SARS-CoV-2 cytopathic effect (1 nM) [%],inhibition of SARS-CoV-2 cytopathic effect (8.33 nM) [%],inhibition of SARS-CoV-2 cytopathic effect (100 nM) [%],inhibition of SARS-CoV-2 cytopathic effect (833.33 nM) [%],inhibition of SARS-CoV-2 cytopathic effect (10000 nM)
COc1cccc(-c2ccc([C@@H](Oc3cc(-c4ccc(C[C@H](N)C(=O)O)cc4)nc(N)n3)C(F)(F)F)cc2)c1,-4.34,-0.04,1.61,0.52,-1.29%
Cc1nc(N)sc1-c1ccnc(Nc2ccc(N3CCOCC3)cc2)n1,0.34,0.72,0.35,2.13,2.1%
C[C@]12CC[C@H]3[C@@H](CCC4=CC(=O)CC[C@@]43C)[C@@H]1CC[C@@H]2O,0.04,2.66,3.91,-1.25,-0.6%
Cc1ccc(N(CC2=NCCN2)c2cccc(O)c2)cc1 [phentolamine],-1.41,0.07,-0.25,1.86,-4.23%
CCC(C)(CN(C)C)OC(=O)c1ccccc1 (stereo not given) [amyleine],-1.14,0.02,-0.24,-8.42,-0.23%
CC(C)C[C@@H](NC(=O)[C@H](C)NC(=O)CNC(=O)[C@@H](NC=O)C(C)C)C(=O)N[C@@H](C)C(=O)N[C@@H](C(=O)N[C@H](C(=O)N[C@@H](C(=O)N[C@@H](Cc1c[nH]c2ccccc12)C(=O)N[C@H](CC(C)C)C(=O)N[C@@H](Cc1c[nH]c2ccccc12)C(=O)N[C@H](CC(C)C)C(=O)N[C@@H](Cc1c[nH]c2ccccc12)C(=O)N[C@H](CC(C)C)C(=O)N[C@@H](Cc1c[nH]c2ccccc12)C(=O)NCCO)C(C)C)C(C)C)C(C)C [gramicidin],0.05,0.15,0.36,-1.18,2.22%
Cc1ccc(NC2=NCCN2)c(Cl)c1 [tolonidine],1.65,0.34,0.64,-0.01,0.42%
Cc1nc(Nc2n[nH]c3c2CN(C(=O)N[C@H](CN(C)C)c2ccccc2)C3(C)C)c2sccc2n1,3.94,-1.34,-3.76,-4.38,-7.39%
CS(=O)(=O)Nc1ccc([N+](=O)[O-])cc1Oc1ccccc1 [nimesulide],0.43,-0.72,1.12,2.18,2.92%
CC(=O)O[C@@]12CO[C@@H]1C[C@H](O)[C@@]1(C)C(=O)[C@H](O)C3=C(C)[C@@H](O)C[C@@](O)([C@@H](OC(=O)c4ccccc4)[C@H]21)C3(C)C [10-deacetylbaccatin],-0.5,0.94,-1.67,-4.55,-2.63%
O=C(N[C@H]1CN2CCC1CC2)c1ccc2c(c1)OCCO2,-2.13,-1.4,-0.74,-0.26,-1.59%
Nc1ccn([C@@H]2O[C@H](CO)[C@@H](O)C2(F)F)c(=O)n1 [gemcitabine],1.67,2.4,-0.88,-3.94,3.81%
On1ncc(C2CCNCC2)c1-c1cccc(-c2ccccc2)c1,0.6,1.61,1.14,0.48,-2.39%
Nc1nc(N)c(N=O)c(OCC2CCCCC2)n1,-3.27,3.73,1.88,5.81,18.5% (active)
O=C(Nc1ccc(Cl)cc1)Nc1ccc(Cl)c(Cl)c1 [triclocarban],-2.22,-0.87,0.35,-1.44,-0.6%
CN(C)C/C=C/C(=O)Nc1cc2c(Nc3ccc(F)c(Cl)c3)ncnc2cc1O[C@H]1CCOC1 [afatinib],-2.03,-3.01,-5.33,-8.01,-9.49%
CC(C)(c1ccc(O)cc1)c1ccc(O)cc1 [bisphenol-A],3.73,8.2,2.75,1.31,4%
COc1cc2c(cc1OC)[C@@]13CCN4CC5=CCO[C@H]6CC(=O)N2[C@H]1[C@H]6[C@H]5C[C@H]43 [brucine],7.12,1.25,3.51,2.71,0.47%

SMILES,inhibition of SARS-CoV-2 cytopathic effect (1 nM) [%],inhibition of SARS-CoV-2 cytopathic effect (8.33 nM) [%],inhibition of SARS-CoV-2 cytopathic effect (100 nM) [%],inhibition of SARS-CoV-2 cytopathic effect (833.33 nM) [%],inhibition of SARS-CoV-2 cytopathic effect (10000 nM)
C=Cc1cc(O)cc2nc(-c3ccc(O)c(F)c3)oc12 [prinaberel],0.2,0.74,1.61,0.55,0.56%
CC(C)(N)C(=O)N[C@H](COCc1ccccc1)C(=O)N1CCC2(CC1)CN(S(C)(=O)=O)c1ccccc12 [ibutamoren],1.85,2.84,0.93,4.99,2.99%
NC(=O)[C@@H](CC1CC1)[C@@H](CCC(F)(F)F)C(=O)N[C@H]1N=C(c2ccccc2)c2cccc(F)c2NC1=O,-0.36,-1.04,-3.47,-3.05,-5.54%
OC[C@H]1O[C@@H](c2ccc(Cl)c(Cc3ccc(O[C@H]4CCOC4)cc3)c2)[C@H](O)[C@@H](O)[C@@H]1O [empagliflozin],1.11,-0.27,0.91,1.13,-2.24%
C[N+](C)(C)CC(=O)O [betaine],-1.71,-0.6,0.16,1.31,-1.65%
CCOC(=O)[C@H](CCc1ccccc1)N[C@H]1CS[C@H](c2cccs2)CN(CC(=O)O)C1=O [temocapril],-2.77,-0.7,1.38,-0.25,-3.19%
CC1CCc2c(N3CCC(O)CC3)c(F)cc3c(=O)c(C(=O)O)cn1c23 (stereo not given) [nadifloxacin],3.29,1.42,0.26,3.52,2.69%
NCc1ccc(S(N)(=O)=O)cc1 [mafenide],0.46,1.5,1.54,2.7,-2.32%
CC[C@H](C)[C@@H]1NC(=O)[C@H](Cc2ccc(OC)cc2)NC(=O)CCCSC[C@@H](C(=O)N2CCC[C@H]2C(=O)N[C@@H](CC(C)C)C(=O)NCC(N)=O)NC(=O)[C@H](CC(N)=O)NC(=O)[C@H](CCC(N)=O)NC1=O [carbetocin],-1.89,0.45,-1.53,1.22,-1.25%
N=C(N)NC(=O)c1cnn(-c2cccc3ncccc23)c1C1CC1 [zoniporide],-0.05,3.39,1.14,3.55,-1.51%
C[n+]1c2cc(N)ccc2cc2ccc(N)cc21 [acriflavinium],-3.77,-2.4,-2.84,-0.42,-5.69%
C=C(NC(=O)C(=C)NC(=O)c1csc(C2=N[C@@H]3c4csc(n4)[C@H]4NC(=O)c5csc(n5)[C@H]([C@](C)(O)[C@@H](C)O)NC(=O)[C@H]5CSC(=N5)/C(=C/C)NC(=O)[C@H]([C@@H](C)O)NC(=O)c5csc(n5)[C@]3(CC2)NC(=O)[C@H](C)NC(=O)C(=C)NC(=O)[C@H](C)NC(=O)[C@H]([C@@H](C)CC)N[C@@H]2C=Cc3c([C@H](C)O)cc(nc3[C@H]2O)C(=O)O[C@@H]4C)n1)C(N)=O [thiostrepton],-2.64,-1.12,-4.03,1.58,7.51%
CC(=O)OCC(=O)[C@@]1(O)CC[C@H]2[C@@H]3CCC4=CC(=O)CC[C@]4(C)[C@@]3(F)[C@@H](O)C[C@@]21C,-1.46,-0.43,0.97,-0.24,0.57%
Cc1nc(Nc2cnn(C3CCNCC3)c2)nc2c1N(C)C(=O)c1cc3ccccc3cc1N2C,2.64,-1.33,-2.15,1.63,48.4% (active)
C=C[C@]1(C)CC[C@@H](C(=C)C)C[C@H]1C(=C)C [beta-elemene],2.14,1.03,0.39,0.7,0.82%
OC(c1ccccc1)(c1ccccc1)C12CC[N+](CCOCc3ccccc3)(CC1)CC2 [umeclidinium],-0.48,1.77,0.73,1.46,1.64%
NCCC(O)(P(=O)(O)O)P(=O)(O)O [pamidronate],-0.49,2.17,-0.58,-3.14,-1.25%

# Reference: the supplement of paper PMC13380429
